The record followed here is PubChem BioAssay (EPA / NIEHS).

What all share (conditions): mRNA level, 48 h; actives raise or lower the signal
Read-out in assay [1]: Tumor necrosis factor receptor superfamily member 6 (Homo sapiens) (UniProt P25445)
The assay can be described thus: LTEA_HepaRG_FAS: Life Technologies and Expression Analysis (LTEA) Assay for Fas cell surface death receptor (FAS) using HepaRG (AID 2283447). The procedure, abridged:
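Differentiated HepaRG cells in serum-free induction medium were exposed 48 h to 8 half-log concentrations up to 100 uM in 0.5% DMSO, in duplicate. FAS mRNA was measured by qRT-PCR normalised to ACTB, GAPDH and POLR2A; bidirectional fit versus DMSO.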

Read-out in assay [2]: Fatty acid synthase (Homo sapiens) (UniProt P49327)
The experiment in a line: LTEA_HepaRG_FASN: Life Technologies and Expression Analysis (LTEA) Assay for Fatty Acid Synthase (FASN) using HepaRG (AID 2283448). The procedure, abridged:
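In human HepaRG cultures, 48 h chemical exposure (up to 100 uM, 0.5% DMSO) preceded TaqMan qRT-PCR of FASN.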

Read-out in assay [3]: Cyclin D2 (CCND2), CCND2 (gene 894)
The experiment in a line: LTEA_HepaRG_CCND2: Life Technologies and Expression Analysis (LTEA) Assay for Cyclin D2 (CCND2) using HepaRG (AID 2283449).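 Note: CCND2 transcript measured by TaqMan qRT-PCR and normalised to three housekeeping genes.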 The procedure, abridged:
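HepaRG, 48 h dosing, 8-pt half-log curve from 100 uM, 0.5% DMSO; duplicate wells. Readout: CCND2 transcript by microfluidic qRT-PCR, housekeeping-normalised; bidirectional fit vs DMSO baseline.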

Read-out in assay [4]: Cyclin Dependent Kinase Inhibitor 1A (CDKN1A), CDKN1A (gene 1026)
The assay can be described thus: LTEA_HepaRG_CDKN1A: Life Technologies and Expression Analysis (LTEA) Assay for Cyclin Dependent Kinase Inhibitor 1A (CDKN1A) using HepaRG (AID 2283450). The method in brief:
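Cryopreserved HepaRG cells were plated and cultured 48 h, then switched to serum-free induction medium. Chemicals (eight half-log concentrations, top 100 uM, 0.5% DMSO) were applied for 48 h. Lysates underwent qRT-PCR for CDKN1A with housekeeping normalization.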

Read-out in assay [5]: Cyclin D1 (CCND1), CCND1 (gene 595)
The assay can be described thus: LTEA_HepaRG_CCND1: Life Technologies and Expression Analysis (LTEA) Assay for Cyclin D1 (CCND1) using HepaRG (AID 2283451).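 For AC50: TaqMan qRT-PCR transcript level normalised to ACTB GAPDH and POLR2A housekeeping genes.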 The procedure, abridged:
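Human liver HepaRG line; 48 h dosing, 8 conc. ≤100 uM, 0.5% DMSO; TaqMan qRT-PCR mRNA, 3 housekeeping genes; bidirectional curve fit vs DMSO.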

Read-out in assay [6]: catalase (CAT), CAT (gene 847)
The assay can be described thus: LTEA_HepaRG_CAT: Life Technologies and Expression Analysis (LTEA) Assay for catalase (CAT) using HepaRG (AID 2283452). The method in brief: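 HepaRG cells in serum-free induction medium, 0.5% DMSO vehicle, exposed 48 h in duplicate over 8 half-log concentrations from 100 uM. CAT mRNA measured by qRT-PCR, normalized to ACTB, GAPDH, POLR2A; bidirectional fit versus DMSO.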

Read-out in assay [7]: flavin-containing dimethylaniline monooxygenases 3 (FMO3), FMO3 (gene 2328)
The assay can be described thus: LTEA_HepaRG_FMO3: Life Technologies and Expression Analysis (LTEA) Assay for flavin-containing dimethylaniline monooxygenases 3 (FMO3) using HepaRG (AID 2283453). The procedure, abridged: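 Eight-point concentration-response in serum-free HepaRG cultures (top 100 uM, 0.5% DMSO, 48 h). Read-out: FMO3 mRNA level normalized to three endogenous control genes, fitted bidirectionally versus vehicle.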

Read-out in assay [8]: CFLAR gene, CFLAR (gene 8837)
The experiment in a line: LTEA_HepaRG_CFLAR: Life Technologies and Expression Analysis (LTEA) Assay for CFLAR gene using HepaRG (AID 2283455). The procedure, abridged:
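qRT-PCR read-out (Fluidigm/TaqMan) of CFLAR mRNA, normalized to three housekeeping genes, in differentiated human HepaRG cells after 48 h chemical exposure; 8-point half-log series from 100 uM in 0.5% DMSO; bidirectional curve fitting versus DMSO.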

Read-out in assay [9]: Forkhead box O1 (FOXO1), FOXO1 (gene 2308)
The experiment in a line: LTEA_HepaRG_FOXO1: Life Technologies and Expression Analysis (LTEA) Assay for Forkhead box O1 (FOXO1) using HepaRG (AID 2283456). The procedure, abridged:
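HepaRG, 48 h exposure, 8-pt half-log series from 100 uM in 0.5% DMSO, duplicates; Fluidigm qRT-PCR mRNA, housekeeping-normalised; bidirectional fit vs DMSO baseline.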

Read-out in assay [10]: growth arrest and DNA damage 45 (GADD45A), GADD45A (gene 1647)
The experiment in a line: LTEA_HepaRG_GADD45A: Life Technologies and Expression Analysis (LTEA) Assay for growth arrest and DNA damage 45 (GADD45A) using HepaRG (AID 2283458). The procedure, abridged: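 Eight-point concentration-response in HepaRG cells: 48 h chemical exposure, 0.5% DMSO vehicle, top dose 100 uM. Normalized qRT-PCR mRNA readout with bidirectional fitting relative to DMSO.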

Read-out in assay [11]: Forkhead box O3 (FOXO3), FOXO3 (gene 2309)
The assay can be described thus: LTEA_HepaRG_FOXO3: Life Technologies and Expression Analysis (LTEA) Assay for Forkhead box O3 (FOXO3) using HepaRG (AID 2283459). The procedure, abridged: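 qRT-PCR readout of FOXO3 transcript, normalized to three housekeeping genes (ACTB, GAPDH, POLR2A); gain or loss fitted against 0.5% DMSO vehicle. HepaRG cells, 48 h chemical exposure, 8-point half-log series, top 100 uM.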

Read-out in assay [12]: ABC Transporter (ABCB1), ABCB1 (gene 5243)
The experiment in a line: LTEA_HepaRG_ABCB1: Life Technologies and Expression Analysis (LTEA) Assay for ABC Transporter (ABCB1) using HepaRG (AID 2283460). The procedure, abridged:
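HepaRG, 48 h exposure, 8-pt half-log series from 100 uM, 0.5% DMSO vehicle, duplicates. Readout: ABCB1 transcript by Fluidigm TaqMan qRT-PCR, housekeeping-normalized; bidirectional curve fit vs DMSO baseline.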

Read-out in assay [13]: growth arrest and DNA damage 45 (GADD45B), GADD45B (gene 4616)
The assay can be described thus: LTEA_HepaRG_GADD45B: Life Technologies and Expression Analysis (LTEA) Assay for growth arrest and DNA damage 45 (GADD45B) using HepaRG (AID 2283461). The method in brief: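 Values are bidirectional concentration-response fits against 0.5% DMSO controls. Underlying data: qRT-PCR mRNA levels in human HepaRG liver cells treated 48 h in serum-free induction medium, eight concentrations topping at 100 uM.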

Read-out in assay [14]: ABC Transporter (ABCC3), ABCC3 (gene 8714)
The assay can be described thus: LTEA_HepaRG_ABCC3: Life Technologies and Expression Analysis (LTEA) Assay for ABC Transporter (ABCC3) using HepaRG (AID 2283462). The method in brief: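 Differentiated HepaRG liver cells receive test chemicals at eight concentrations (max 100 uM) for 48 h. Expression of ABCC3 is quantified by qRT-PCR against ACTB, GAPDH and POLR2A, and activity is fitted in both directions against the DMSO control.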

Read-out in assay [15]: Cytochrome P450 (CYP1A1), CYP1A1 (gene 1543)
The experiment in a line: LTEA_HepaRG_CYP1A1: Life Technologies and Expression Analysis (LTEA) Assay for Cytochrome P450 (CYP1A1) using HepaRG (AID 2283454). The method in brief: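 Induction of CYP1A1 mRNA in a human hepatic cell line was measured 48 h after dosing, with 1 mM phenobarbital as induction positive control and 0.5% DMSO vehicle as baseline for bidirectional curve fitting.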

Calls of active or inactive are those of the source. Rule for the calls: active = hit-call score of the fitted dose curve at least 0.9, where 1 is the maximum; inactive = score below 0.9.

Chain of Fatty acid synthase (Homo sapiens) (P49327 whole entry, looked up): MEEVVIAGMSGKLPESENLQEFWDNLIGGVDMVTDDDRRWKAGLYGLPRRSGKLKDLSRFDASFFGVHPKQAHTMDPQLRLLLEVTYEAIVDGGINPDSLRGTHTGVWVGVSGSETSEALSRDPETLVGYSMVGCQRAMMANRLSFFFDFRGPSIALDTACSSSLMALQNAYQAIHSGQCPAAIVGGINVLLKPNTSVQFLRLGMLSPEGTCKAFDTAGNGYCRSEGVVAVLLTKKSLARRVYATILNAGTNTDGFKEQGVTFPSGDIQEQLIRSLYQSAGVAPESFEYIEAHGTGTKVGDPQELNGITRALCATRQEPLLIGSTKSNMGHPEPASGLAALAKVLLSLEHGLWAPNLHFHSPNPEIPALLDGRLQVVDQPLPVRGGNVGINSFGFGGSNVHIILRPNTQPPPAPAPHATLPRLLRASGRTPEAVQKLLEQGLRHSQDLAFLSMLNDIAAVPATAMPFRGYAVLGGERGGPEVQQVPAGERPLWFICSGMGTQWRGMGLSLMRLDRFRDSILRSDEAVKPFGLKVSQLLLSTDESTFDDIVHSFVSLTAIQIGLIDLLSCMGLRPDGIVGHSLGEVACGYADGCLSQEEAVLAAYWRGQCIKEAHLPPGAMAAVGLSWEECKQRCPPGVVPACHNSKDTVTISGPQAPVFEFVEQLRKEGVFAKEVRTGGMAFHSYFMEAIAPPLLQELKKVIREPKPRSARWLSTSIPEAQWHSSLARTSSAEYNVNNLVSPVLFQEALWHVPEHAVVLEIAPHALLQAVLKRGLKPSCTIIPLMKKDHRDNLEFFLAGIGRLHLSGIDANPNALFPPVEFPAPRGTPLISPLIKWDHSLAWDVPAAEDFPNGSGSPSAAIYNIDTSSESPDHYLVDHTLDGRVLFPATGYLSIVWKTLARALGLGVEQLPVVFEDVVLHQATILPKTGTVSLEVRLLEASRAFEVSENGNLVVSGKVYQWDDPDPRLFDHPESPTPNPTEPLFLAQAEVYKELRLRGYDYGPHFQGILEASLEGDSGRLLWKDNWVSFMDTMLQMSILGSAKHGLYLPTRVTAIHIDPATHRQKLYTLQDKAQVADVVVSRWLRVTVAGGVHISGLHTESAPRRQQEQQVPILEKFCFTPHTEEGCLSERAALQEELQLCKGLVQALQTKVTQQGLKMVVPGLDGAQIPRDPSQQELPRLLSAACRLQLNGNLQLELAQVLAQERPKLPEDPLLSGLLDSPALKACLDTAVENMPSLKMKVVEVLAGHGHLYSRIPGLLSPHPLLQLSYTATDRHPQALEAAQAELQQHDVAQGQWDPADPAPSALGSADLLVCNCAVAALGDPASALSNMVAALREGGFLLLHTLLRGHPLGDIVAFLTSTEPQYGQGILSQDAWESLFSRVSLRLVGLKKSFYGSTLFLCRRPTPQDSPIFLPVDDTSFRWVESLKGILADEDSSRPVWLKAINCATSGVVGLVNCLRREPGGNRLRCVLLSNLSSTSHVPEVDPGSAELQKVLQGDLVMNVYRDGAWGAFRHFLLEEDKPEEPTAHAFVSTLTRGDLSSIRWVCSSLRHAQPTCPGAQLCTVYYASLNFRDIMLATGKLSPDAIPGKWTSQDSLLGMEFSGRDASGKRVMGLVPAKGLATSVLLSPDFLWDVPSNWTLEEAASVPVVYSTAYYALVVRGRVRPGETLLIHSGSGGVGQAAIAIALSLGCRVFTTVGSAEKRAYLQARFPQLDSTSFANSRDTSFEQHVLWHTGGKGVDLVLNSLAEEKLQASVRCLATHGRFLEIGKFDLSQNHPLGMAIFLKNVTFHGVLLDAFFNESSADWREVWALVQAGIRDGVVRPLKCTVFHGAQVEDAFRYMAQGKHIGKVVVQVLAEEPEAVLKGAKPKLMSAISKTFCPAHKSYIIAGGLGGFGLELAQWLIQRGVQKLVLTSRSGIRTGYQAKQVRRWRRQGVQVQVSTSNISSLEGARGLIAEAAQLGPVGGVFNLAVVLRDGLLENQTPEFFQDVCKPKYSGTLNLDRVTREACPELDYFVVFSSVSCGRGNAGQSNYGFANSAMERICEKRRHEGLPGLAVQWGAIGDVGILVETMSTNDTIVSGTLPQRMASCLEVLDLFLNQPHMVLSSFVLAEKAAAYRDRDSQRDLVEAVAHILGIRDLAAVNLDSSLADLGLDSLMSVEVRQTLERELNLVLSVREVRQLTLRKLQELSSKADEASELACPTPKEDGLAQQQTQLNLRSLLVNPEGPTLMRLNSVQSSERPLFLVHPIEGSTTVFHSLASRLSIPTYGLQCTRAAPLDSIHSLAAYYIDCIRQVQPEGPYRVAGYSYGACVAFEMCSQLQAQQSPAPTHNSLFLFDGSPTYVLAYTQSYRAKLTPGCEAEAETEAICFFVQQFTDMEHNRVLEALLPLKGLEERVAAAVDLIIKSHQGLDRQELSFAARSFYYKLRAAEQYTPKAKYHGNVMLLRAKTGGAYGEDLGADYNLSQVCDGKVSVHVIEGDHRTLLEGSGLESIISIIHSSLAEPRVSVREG

As to `CCCN(C1CCN(C(=O)C2CCNCC2)CC1)[C@@H]1CCc2ccc(OC)cc2C1`, the molecule was classed as inactive in assay [1], in assay [3], in assay [4], in [10] and in assay [13]. In addition, the AC50 is 80.6 µM (active) in assay [2]; 50 µM (active) in assay [5]; 50.1 µM (active) in [6]; 57.5 µM (active) in assay [7]; 50 µM (active) in assay [8]; 50 µM (active) in [9]. The AC50 in assay [11] was 27.6 µM (active); in assay [12] it was 15.2 µM (active); in assay [14], 42.9 µM (active).
As for `CCn1nc(Cc2ccccc2)cc1C1CCN(C[C@H]2C[C@H](N(C)[C@@H](C(=O)O)C(C)C)C[C@@H]2c2cccc(F)c2)CC1`, the molecule was called inactive in assay [1], in [2], in assay [3], in [4], in [5] and in assay [6]. The result in assay [8], in [9], in [10], in assay [11], in [12] and in assay [13] was inactive. Further, the half-maximal activity concentration (AC50) is 50 µM (active) in assay [7], 83.9 µM (active) in assay [15] and 50 µM (active) in [14].
Consider `O=C(NS(=O)(=O)/C=C/c1ccccc1)c1ccc(F)cc1Cl`, for which the molecule was classed as inactive in [1], in assay [2], in assay [3], in assay [4], in [5] and in assay [6]. Further, the call in [7], in [8], in assay [9], in assay [10], in assay [11] and in assay [13] was inactive. The outcome in assay [14] was inactive. The values for the half-maximal activity concentration (AC50) in [15] and in assay [12] were 50 µM (active) and 10.8 µM (active), respectively.
Take `Cc1ccc(C)c(O)c1`: the call in assay [1], in [2], in [3], in assay [4], in [5] and in assay [6] was inactive. The molecule was classed as inactive in [7], in assay [8], in assay [9], in [10], in assay [11] and in assay [13]. The molecule was called inactive in [14]. Also, in assay [15], the AC50 is 51.2 µM (active).
In the case of `CCCCCCc1ccc(O)cc1O`, the call in assay [1], in [2], in assay [3], in assay [4], in assay [5] and in assay [6] was inactive. Moreover, the result in [7], in assay [8], in [9], in [10], in assay [11] and in assay [12] was inactive. The molecule was classed as inactive in assay [13] and in assay [14].
On to `Cn1cnc([N+](=O)[O-])c1Sc1ncnc2nc[nH]c12`, for which the molecule was classed as inactive in assay [1], in [2], in assay [3], in [5], in assay [8] and in [10]. Besides, the result in assay [13] and in [14] was inactive. In addition, the AC50 in assay [4] was 4.48 µM (active); in [6], 1.69 µM (active); in assay [7] it was 17.5 µM (active); in [15] it was 34.8 µM (active); in assay [9], 5.19 µM (active); in assay [11], 4.06 µM (active).
As for `CC(C)CCO`, the molecule was called inactive in assay [2], in assay [3], in assay [4], in [5], in [6] and in assay [7]. Besides, the molecule was classed as inactive in assay [15], in [8], in [9], in [10], in assay [11] and in [12]. The result in assay [13] and in [14] was inactive.
For `CCOCCO`, the outcome in assay [1], in assay [2], in assay [4], in assay [5], in [6] and in assay [7] was inactive. The call in [8], in [9], in assay [10], in assay [11], in assay [13] and in assay [14] was inactive.
As for `CC[C@H]1OC(=O)[C@H](C)[C@@H](O[C@H]2C[C@@](C)(OC)[C@@H](O)[C@H](C)O2)[C@H](C)[C@@H](O[C@@H]2O[C@H](C)C[C@H](N(C)C)[C@H]2O)[C@](C)(O)C[C@@H](C)C(=O)[C@H](C)[C@@H](O)[C@]1(C)O`, the molecule was called inactive in assay [1], in assay [2], in assay [3], in [4], in assay [5] and in assay [6]. The call in assay [7], in [8], in [9], in assay [10], in [11] and in assay [13] was inactive. The outcome in assay [14] was inactive.
